# Screens: PubChem, several laboratories
# Most compounds without a hit are left out; they make up all but 27% or so of the library.
# Cav3 T inh: human Cav3.2 channel inhibition, primary screen | AID 449739 | B-score at 10 µM | O95180 | actives 4% (n = 100,000) | Cav3.2-expressing cells, Fluo-4 calcium fluorescence FDSS; active compounds read low;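 active = single-dose well whose peak fluorescence ratio is a statistical outlier from its plate by either plate-standardised score or position-corrected B-score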
# Target sequence (O95180 whole entry, looked up): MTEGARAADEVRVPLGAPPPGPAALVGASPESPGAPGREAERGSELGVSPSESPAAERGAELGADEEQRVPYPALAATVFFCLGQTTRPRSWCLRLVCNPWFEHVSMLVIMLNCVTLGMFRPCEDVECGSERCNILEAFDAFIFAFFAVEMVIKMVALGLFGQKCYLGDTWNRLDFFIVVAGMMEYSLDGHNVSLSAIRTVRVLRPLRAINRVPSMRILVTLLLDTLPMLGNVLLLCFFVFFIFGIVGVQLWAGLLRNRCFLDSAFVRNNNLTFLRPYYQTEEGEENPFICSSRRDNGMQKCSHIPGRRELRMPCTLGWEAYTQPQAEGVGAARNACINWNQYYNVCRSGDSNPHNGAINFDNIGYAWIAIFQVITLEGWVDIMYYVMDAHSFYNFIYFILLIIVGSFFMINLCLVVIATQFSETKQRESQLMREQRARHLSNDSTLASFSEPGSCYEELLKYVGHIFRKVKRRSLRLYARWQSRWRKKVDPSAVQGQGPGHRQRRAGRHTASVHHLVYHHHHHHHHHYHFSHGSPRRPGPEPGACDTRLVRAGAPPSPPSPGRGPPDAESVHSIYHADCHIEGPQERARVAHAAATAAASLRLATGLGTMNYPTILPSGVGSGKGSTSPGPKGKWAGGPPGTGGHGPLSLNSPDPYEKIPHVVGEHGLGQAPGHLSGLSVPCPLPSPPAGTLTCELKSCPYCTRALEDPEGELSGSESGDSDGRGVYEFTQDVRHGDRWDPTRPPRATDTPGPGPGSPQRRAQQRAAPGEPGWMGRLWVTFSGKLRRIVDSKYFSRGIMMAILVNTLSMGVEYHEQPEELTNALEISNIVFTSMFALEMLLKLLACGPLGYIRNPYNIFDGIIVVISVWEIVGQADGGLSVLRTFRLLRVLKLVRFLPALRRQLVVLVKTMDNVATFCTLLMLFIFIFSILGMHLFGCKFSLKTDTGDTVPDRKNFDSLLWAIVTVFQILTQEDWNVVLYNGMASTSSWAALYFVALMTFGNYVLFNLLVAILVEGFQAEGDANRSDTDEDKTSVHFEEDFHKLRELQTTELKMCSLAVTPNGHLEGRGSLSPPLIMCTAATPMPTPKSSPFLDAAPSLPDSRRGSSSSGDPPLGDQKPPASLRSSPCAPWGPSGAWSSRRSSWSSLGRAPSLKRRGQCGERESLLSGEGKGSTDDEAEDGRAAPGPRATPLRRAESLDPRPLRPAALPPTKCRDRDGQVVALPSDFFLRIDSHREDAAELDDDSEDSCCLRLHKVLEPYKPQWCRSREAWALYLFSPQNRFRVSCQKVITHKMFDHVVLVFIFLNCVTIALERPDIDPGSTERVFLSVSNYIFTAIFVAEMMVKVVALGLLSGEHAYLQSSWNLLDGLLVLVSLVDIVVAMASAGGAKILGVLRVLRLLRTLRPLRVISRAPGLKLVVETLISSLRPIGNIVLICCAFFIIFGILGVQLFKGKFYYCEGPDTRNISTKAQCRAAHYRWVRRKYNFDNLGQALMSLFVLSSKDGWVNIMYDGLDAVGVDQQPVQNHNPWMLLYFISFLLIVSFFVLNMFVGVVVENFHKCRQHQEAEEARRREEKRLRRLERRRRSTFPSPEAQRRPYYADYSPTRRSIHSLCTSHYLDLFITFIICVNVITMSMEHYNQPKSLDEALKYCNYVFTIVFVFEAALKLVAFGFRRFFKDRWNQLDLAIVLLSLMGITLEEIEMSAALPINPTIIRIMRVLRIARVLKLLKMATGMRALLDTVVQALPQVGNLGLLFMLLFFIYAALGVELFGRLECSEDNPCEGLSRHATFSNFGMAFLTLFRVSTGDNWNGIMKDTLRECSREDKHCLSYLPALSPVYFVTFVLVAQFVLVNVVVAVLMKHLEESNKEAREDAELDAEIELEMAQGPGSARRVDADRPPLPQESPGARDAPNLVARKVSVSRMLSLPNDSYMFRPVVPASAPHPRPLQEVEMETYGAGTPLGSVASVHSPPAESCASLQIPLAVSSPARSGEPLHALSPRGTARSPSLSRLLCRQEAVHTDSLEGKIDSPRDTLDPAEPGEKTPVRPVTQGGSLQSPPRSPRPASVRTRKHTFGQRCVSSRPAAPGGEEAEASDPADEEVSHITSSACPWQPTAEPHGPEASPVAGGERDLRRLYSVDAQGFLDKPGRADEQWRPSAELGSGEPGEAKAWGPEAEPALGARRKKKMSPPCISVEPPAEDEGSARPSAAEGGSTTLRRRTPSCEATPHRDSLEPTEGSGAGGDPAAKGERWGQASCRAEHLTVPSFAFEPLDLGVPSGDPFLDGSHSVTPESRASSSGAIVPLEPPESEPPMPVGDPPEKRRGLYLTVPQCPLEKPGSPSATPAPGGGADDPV
# CYP2C9 activ: activators of human CYP2C9; recombinant CYP2C9, luciferin-H conversion, luminescence; active compounds read high; factor 1 = untreated enzyme, 0 = blocked; activation factor at 5 µM; actives 1.4% (n = 96,000);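 active = activation factor of 2 or more for CYP2C9 at a 5 µM dose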;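 also: 0 = sulfaphenazole-blocked wells and 1 = vehicle-only wells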
# CYP2C19 act: cytochrome P450 2C19 (human) activation; recombinant CYP2C19, luciferin-H EGE luminescence; active compounds read high; 0 = fully inhibited enzyme, 1 = untreated enzyme; 96,000 tested, under 10 active; activation factor at 5 µM; P33261; AID 1025;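 active = activation factor of at least 2 at 5 µM in the primary screen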;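 also: 0 = wells with 2.5 mM tranylcypromine and 1 = vehicle-only wells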
# CYP2C9 inh: human CYP2C9 inhibition | CYP2C9 Supersomes, luciferin-H conversion, luminescence | actives 20% (n = 96,000) | inhibition, % at 5 µM | AID 777;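 active = blocking of liver enzyme CYP2C9 beyond about 50% at 5 µM, limit read from the data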
# CYP2C19 inh: inhibitors of human CYP2C19 | inhibition, % at 5 µM | CYP2C19 Supersomes, luciferin-H EGE luminescence, 30 min | actives 21% (n = 96,000);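 active = CYP2C19 inhibition above a set limit at 5 µM in the primary screen, cut at about 50% in these data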;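 also: plate controls were negative control wells for no effect and 2.5 mM tranylcypromine positive control for full effect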
# An asterisk follows results filed as active; · = no result given.
SMILES,Cav3 T inh,CYP2C9 activ,CYP2C19 act,CYP2C9 inh,CYP2C19 inh
Cc1n[nH]c(C)c1S(=O)(=O)N1CCCC(C(=O)N2CCN(c3ccc(Cl)cc3)CC2)C1 (stereo unspecified),1.2,0.7,0.6,33,35
Cc1cccc(Nc2nc(-c3cccs3)cs2)n1,-0.4,·,·,·,·
CCCC(=O)N(c1ccc2oc(=O)sc2c1)S(=O)(=O)c1cccs1,0.0067,0.3,0,71*,99*
Cc1ccc2nc(NC(=O)C3CCN(S(=O)(=O)c4cccs4)CC3)sc2c1,-3.5,0.9,0.9,10,10
COc1ccc2cc3c(N)c(C(=O)N4CCCC4)sc3nc2c1,-1.1,0.7,0.9,28,14
O=C(C1CC(c2ccc(F)cc2)=NO1)N1CCCCC1 (stereo unspecified),1.2,·,·,·,·
CCOC(=O)C1CCN(S(=O)(=O)c2c(C)[nH]c(=O)[nH]c2=O)CC1,·,1.1,0.7,-14,26
CCCCCCCCCCCC(=O)N/N=C/c1ccco1,-0.022,0.4,0.7,56*,26
Cc1cccc(CN2C(=O)N/C(=C/c3cc(C)n(-c4ccccn4)c3C)C2=O)c1,0.23,0,0.5,98*,47
Cc1ccccc1C(=O)N1CCN(c2ccccn2)CC1,0.46,·,·,·,·
Cc1ccc(/C=C/C2=Cc3c(sc(NC(=O)CSc4n[nH]c(N)n4)c3C#N)C(C)(C)C2)o1,0.99,0.1,0.8,91*,20
CCOC(=O)c1cccc(NC(=O)CNS(=O)(=O)c2cccs2)c1,0.047,·,·,·,·
Nc1nc(-c2ccc3ccccc3c2)c(C2(O)C(=O)Nc3c(Br)cc(F)cc32)s1 (stereo unspecified),-1.2,1.1,0.1,-12,92*
CCC1CCCCN1C(=O)CSc1nc(N)c(NC(=O)c2ccc(OC)c(OC)c2)c(=O)[nH]1 (stereo unspecified),0.05,0.9,1,13,-4
COC(CNC(=O)C1CC(=O)N(CCc2ccccc2)C1)OC (stereo unspecified),0.47,1,1.1,-2,-7
CCCC(=O)Nn1cnc2c(c1=O)C1(CCCCC1)Cc1ccccc1-2,-1.5,0.4,0.5,64*,50*
N#Cc1c(SCC(=O)Nc2nccs2)nc2c(c1-c1ccco1)CCCC2,0.69,0.3,0.5,70*,46
CS(=O)(=O)N(CC(=O)N1CCCC1)c1cccc(Cl)c1Cl,-0.54,1,0.9,2,15
COc1ccccc1CN(Cc1nc2ccccc2c(=O)[nH]1)C(=O)Nc1ccc(C)cc1,-4.3*,0.7,0.7,34,26
COC(=O)c1ccc(Sc2ccccc2NS(=O)(=O)c2ccc(NC(C)=O)cc2)nc1,0.72,0.2,0.4,80*,61*
CCOC(=O)c1cc(C(=O)OCC)c2ccccn2c1=O,2.2,0.9,1,14,3
CCOC(=O)N1CCC(NC(=O)CSCc2cnn(-c3ccccc3)c2-n2cccc2)CC1,-0.021,0.5,0.4,51*,57*
CCCN1C(=O)C(O)(C2CC(=O)CC(C)(C)O2)c2ccccc21 (stereo unspecified),·,1.3,0.8,-30,15
Cc1ccc(OCC(=O)Sc2ccc(C)cc2)cc1,-0.14,0.5,0.5,46,52*
O=c1c2ccc(Cl)cc2[nH]c(=S)n1Cc1cccnc1,·,0.6,0.4,44,56*
SMILES,Cav3 T inh,CYP2C9 activ,CYP2C19 act,CYP2C9 inh,CYP2C19 inh
NC(=O)CC(NC(=O)Cc1ccc(Br)cc1)c1ccc(NCc2ccc(F)c(F)c2)c([N+](=O)[O-])c1 (stereo unspecified),-0.076,·,·,·,·
CC(C)(C)NS(=O)(=O)c1ccc(NS(C)(=O)=O)cc1,0.94,0.6,0.9,41,14
COc1ccccc1NC(=S)NCCc1ccccc1,0.56,0.9,0.2,5,82*
COCCn1c(SCCN2CCCCC2)nc2ccccc2c1=O,0.8,1,0.7,5,31
Cc1onc(-c2ccccc2Cl)c1C(=O)N1CCN(C/C=C/c2ccccc2)CC1,-2.8,1,0.9,-3,5
O=C(CSc1nc2ccccc2nc1SCC(=O)N1CCCCC1)N1CCCCC1,-1.7,0,0.8,95*,20
Cc1ccc(C(=O)COC(=O)C2CC(=O)N(c3nc(-c4ccccc4)cs3)C2)cc1 (stereo unspecified),-1.3,0.2,0.3,79*,71*
O=S(=O)(NCc1ccc(Cl)cc1)c1ccc(Cl)nc1,-0.77,0.8,0.1,17,90*
O=C(CSc1nnc(SCc2ccc(Cl)cc2)s1)N1CCN(C(=O)c2ccco2)CC1,-0.35,0.4,0.9,55*,6
CC(C)(C)C(=O)C(Oc1cccc2nonc12)n1cncn1 (stereo unspecified),0.077,1,0.9,-3,12
O=C(CCN1CCN(c2ccc(F)cc2)CC1)Nc1ccc(F)cc1,·,1,0.5,2,50
CCCCC1(C)NC(=O)c2c(C)sc(C(=O)OCC)c2N1 (stereo unspecified),-1.3,0.1,0.7,94*,30
CC1(C)CC(=O)C(/C=N/n2cnc3ccccc3c2=O)=C(O)C1,0.49,1,1,-1,-5
CCS(=O)(=O)N1CCN(Cc2ccncc2)CC1,0.23,0.7,0.8,27,24
CC1CCCC(C)N1C(=O)CN1C(=O)C(C)(C)Oc2ccc(C(=O)NC3CCCC3)cc21 (stereo unspecified),2.8,1,1.2,-3,-19
O=C(NCc1cccs1)c1ccc(Cl)s1,1.3,0.9,0.5,6,54*
CCOc1cc(CN2CCN(c3cccc(C(F)(F)F)c3)CC2)ccc1OC,-4.4*,0.6,0.7,41,28
O=C(NCc1ccc2c(c1)OCO2)c1cccc(N2CCCC2=O)c1,0.19,0.4,0.3,61*,69*
CCOc1ccccc1N1CC(C(=O)Nc2ccc(C(=O)O)cc2)CC1=O (stereo unspecified),-0.057,1,1,3,4
O=C(O)CC(NC(=O)COc1ccc(Cl)cc1Cl)C(=O)O (stereo unspecified),0.15,1.1,1,-10,0
COc1cc2c(cc1OC)C1(Nc3c-2c(C)nn3-c2ccccc2)C(=O)Nc2ccccc21 (stereo unspecified),·,0.3,0.9,66*,11
O=C(c1ccc(COc2c(F)c(F)cc(F)c2F)o1)N1CCN(c2ccccc2)CC1,-0.49,·,·,·,·
O=C1CC(C(=O)Nc2ccccc2C(=O)O)C(c2ccccc2)O1 (stereo unspecified),-0.83,0.1,1,94*,3
Cc1ccc(C2CN(C)C3(C(=O)Nc4ccccc43)C23COc2ccccc2C3=O)cc1 (stereo unspecified),·,0.6,0.6,45,44
COc1ccccc1N=C(C)C1=C(O)CSC1=O,0.47,0.6,0.4,38,64*
